Test results: PubChem BioAssay AID1159580 (chemical genetic matrix, 2015)
Screen size: about 5,500 compounds; about 2,000 (36%) were called active. Not shown: some 18% with an inconclusive outcome. Cut-off read from the data, not from the text of the source: active = normalized growth mostly below about 0.91 (no sharp cut-off); inconclusive = no clear call, values can overlap the other calls; inactive = mostly above about 0.92. The list shows a part of the results.

Assay: chemical genetic growth profiling, strain panel (AID 1159580);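 note: tested at 20 µM; growth read once vehicle control cultures reached saturation at 30 °C; 1 = growth at the plate median or of vehicle wells; lower values mean less growth of the strain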
Conditions: S. cerevisiae deletion strains, growth OD

Measured: normalized growth

C=CCC1C(=O)N(S(=O)(=O)c2ccc(Cl)cc2)N=C1CCC (stereo unspecified)
inactive: locus YAR019C, strain CDC15, stronger effect = lower value 0.992 | locus YBL105C, strain PKC1, stronger effect = lower value 0.994 | locus YBR135W, strain CKS1, stronger effect = lower value 0.998 | locus YBR136W, strain MEC1, stronger effect = lower value 0.987 | locus YBR160W, strain CDC28, stronger effect = lower value 0.997 | locus YDL017W, strain CDC7, stronger effect = lower value 0.996 | locus YDL028C, strain MPS1, stronger effect = lower value 0.995 | locus YDL101C, strain DUN1, stronger effect = lower value 0.991 | locus YDL108W, strain KIN28, stronger effect = lower value 0.989 | locus YDL132W, strain cdc53, stronger effect = lower value 0.994 | locus YDL214C, strain PRR2, stronger effect = lower value 0.951 | locus YDR052C, strain DBF4, stronger effect = lower value 0.999 | locus YDR054C, strain cdc34, stronger effect = lower value 0.996 | locus YDR226W, strain ADK1, stronger effect = lower value 0.996 | locus YDR477W, strain SNF1, stronger effect = lower value 0.981 | locus YER123W, strain YCK3, stronger effect = lower value 0.961 | locus YER133W, strain GLC7, stronger effect = lower value 0.986 | locus YFL009W, strain cdc4, stronger effect = lower value 0.993 | locus YFL029C, strain CAK1, stronger effect = lower value 0.984 | locus YFR003C, strain YPI1, stronger effect = lower value 0.996 | locus YFR019W, strain FAB1, stronger effect = lower value 0.977 | locus YFR028C, strain CDC14, stronger effect = lower value 0.991 | locus YGR040W, strain KSS1, stronger effect = lower value 0.97 | locus YGR052W, strain FMP48, stronger effect = lower value 1.06 | locus YGR092W, strain DBF2, stronger effect = lower value 0.997 | locus YHR030C, strain SLT2, stronger effect = lower value 1.05 | locus YHR079C, strain IRE1, stronger effect = lower value 0.97 | locus YHR082C, strain KSP1, stronger effect = lower value 1.01 | locus YHR205W, strain SCH9, stronger effect = lower value 0.972 | locus YIL147C, strain SLN1, stronger effect = lower value 0.992 | locus YJL095W, strain BCK1, stronger effect = lower value 0.993 | locus YJL128C, strain PBS2, stronger effect = lower value 0.943 | locus YJL157C, strain FAR1, stronger effect = lower value 0.983 | locus YJR016C, strain ILV3, stronger effect = lower value 0.994 | locus YJR066W, strain TOR1 (second series), stronger effect = lower value 0.978 | locus YJR066W, strain TOR1, stronger effect = lower value 0.986 | locus YKL048C, strain ELM1, stronger effect = lower value 0.962 | locus YKL067W, strain YNK1, stronger effect = lower value 0.964 | locus YKL101W, strain HSL1, stronger effect = lower value 0.942 | locus YKL193C, strain SDS22, stronger effect = lower value 0.995 | locus YKL203C, strain TOR2, stronger effect = lower value 1.04 | locus YLR113W, strain HOG1, stronger effect = lower value 0.887 | locus YLR133W, strain CKI1, stronger effect = lower value 0.965 | locus YLR403W, strain SFP1, stronger effect = lower value 1 | locus YML070W, strain DAK1, stronger effect = lower value 0.963 | locus YMR001C, strain CDC5, stronger effect = lower value 0.991 | locus YMR205C, strain PFK2 (second series), stronger effect = lower value 0.966 | locus YMR277W, strain FCP1, stronger effect = lower value 0.999 | locus YNL006W, strain LST8, stronger effect = lower value 0.999 | locus YNL020C, strain ARK1, stronger effect = lower value 0.962 | locus YNL161W, strain CBK1, stronger effect = lower value 0.994 | locus YNL183C, strain NPR1, stronger effect = lower value 0.98 | locus YNL207W, strain RIO2, stronger effect = lower value 0.995 | locus YNL222W, strain SSU72, stronger effect = lower value 0.994 | locus YNL307C, strain MCK1 (second series), stronger effect = lower value 0.989 | locus YOL078W, strain AVO1, stronger effect = lower value 0.995 | locus YOL136C, strain PFK27, stronger effect = lower value 0.968 | locus YOR061W, strain CKA2, stronger effect = lower value 0.97 | locus YOR119C, strain RIO1, stronger effect = lower value 1.01 | locus YOR231W, strain MKK1, stronger effect = lower value 0.968 | locus YOR329C, strain SCD5, stronger effect = lower value 0.996 | locus YPL031C, strain PHO85, stronger effect = lower value 0.953 | locus YPL153C, strain RAD53, stronger effect = lower value 0.977 | locus YPL204W, strain HRR25, stronger effect = lower value 0.998 | locus YPL209C, strain IPL1, stronger effect = lower value 0.994 | locus YPL256C, strain CLN2, stronger effect = lower value 0.916 | locus YPR025C, strain CCL1, stronger effect = lower value 0.994 | locus YPR106W, strain ISR1, stronger effect = lower value 0.988 | locus YPR111W, strain DBF20, stronger effect = lower value 0.978 | strain NNK1, stronger effect = lower value 0.982 | strain TSCII, stronger effect = lower value 0.989
